VDR inh = vitamin D3 receptor (human) inhibition; VDR-SRC2-3 peptide fluorescence polarization, 2 h; P11473; actives 0.93% (n = 400,000); Potency, µM, for inactives: max response, negative = inhibition, hits mostly inhibitors; AID 504847; note: potency is the fitted concentration of half-maximal effect; % is set by controls: 0 for no effect and ±100 for the full control effect
Target sequence (P11473 whole entry, looked up): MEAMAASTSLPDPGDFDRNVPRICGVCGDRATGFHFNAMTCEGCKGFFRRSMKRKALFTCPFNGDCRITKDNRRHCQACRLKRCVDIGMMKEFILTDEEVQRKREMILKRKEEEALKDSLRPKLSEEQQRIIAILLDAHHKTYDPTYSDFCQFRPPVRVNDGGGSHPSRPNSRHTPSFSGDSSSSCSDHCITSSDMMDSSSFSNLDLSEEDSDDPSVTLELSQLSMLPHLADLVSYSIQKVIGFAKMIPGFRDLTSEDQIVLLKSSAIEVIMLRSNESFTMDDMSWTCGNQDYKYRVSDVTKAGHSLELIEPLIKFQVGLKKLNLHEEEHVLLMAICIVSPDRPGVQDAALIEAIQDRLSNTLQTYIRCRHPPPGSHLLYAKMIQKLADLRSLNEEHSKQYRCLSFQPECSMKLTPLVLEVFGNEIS
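FP read-out; VDR + SRC2-3 coactivator peptide; 23 nl compound by pintool; 2 h RT incubation; reagents held at 4 deg C, protected from light.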
HTT ATP protect = cytoprotection in Huntington HTT-Q103 PC12 cell model; actives 0.14% (n = 230,000); Potency, µM (highest dose often 56.4 µM), inactives show cytoprotection (ATP increase), actives largely listed as activators; PC12 HTT-Q103 induced, cytoprotection, ATP luminescence, 40 h; note: potency is the fitted concentration of half-maximal effect; % of control where 0% means no effect; nearly all actives have a fitted effect of over 45% in size
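Quantitative HTS on tebufenozide-induced (100 nM) PC12 cells expressing HTTQ103 exon 1–GFP; compounds tested as a concentration series; survival measured via cellular ATP.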
FBPA coupling cs = inhibits coupling enzyme system, counter-screen for aldolase hits; activity change, negative = inhibition, % at 58.2 µM, hits read low; actives 0.67% (n = 290,000); coupling enzyme system counterscreen, AmpLite Red fluorescence; AID 2472; in the data active = activity change below about -30%; note: % is set by controls: 0 for no effect and ±100 for the full control effect
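Compounds tested against the coupling enzymes alone at 57.5 uM final; readout was AmpLite Red fluorescence (525/598 nm) after 20 min at RT.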
JMJD2E inh = blocks human JMJD2E demethylase activity. B2RXH2. JMJD2E catalytic domain, FDH-coupled NADH fluorescence (FDH is formaldehyde dehydrogenase). Potency, µM (titrated, usually from 57.1 µM), without a hit: top-dose activity change, negative = inhibition, usual class: inhibitors. actives 1.6% (n = 230,000). AID 2147; active = well fitted inhibition curve with a large enough effect, not every such curve was filed as active; inconclusive = small, poorly fitted or top-dose-only effect, or another doubt; inactive = no such curve, though single readings can be large or run the other way;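 note: potency is the fitted concentration of half-maximal effect; 0% = wells with enzyme and -100% = buffer wells without enzyme; nearly all actives have a fitted effect of over 50% in size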
HttQ103 aggreg = inhibitors of mutant huntingtin aggregate formation in PC12 cells | PC12 HttQ103-GFP aggregates, Acumen cytometry, 40 h | Potency, µM (top dose mostly 46.1 µM), inactives show at the top dose activity change, negative = inhibition, usual class: inhibitors | actives 1.1% (n = 220,000) | AID 1688; note: potency is the fitted concentration of half-maximal effect; % is set by controls: 0 for no effect and ±100 for the full control effect; nearly all actives have a fitted effect of over 60% in size
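PC12 cells with ecdysone-inducible HTT exon1 Q103-GFP, induced by 100 nM tebufenozide, given compounds in a concentration series. GFP aggregates (1–25 um, 6 SD above background) counted in lysates by laser-scanning cytometry, 488 nm excitation.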
RGS12 GoLoco inh = RGS12 GoLoco-Gai1 interaction inhibition. P63096. Gai1:RGS12 GoLoco peptide FP, rhodamine, 10 min. Potency, µM (doses to about 61.6 µM), without a hit: at the highest dose activity, negative = inhibition, actives largely listed as inhibitors. actives 0.44% (n = 230,000); active = well fitted inhibition curve with a large enough effect, not every such curve was filed as active; inactive = no such curve, though single readings can be large or run the other way; note: potency is the fitted concentration of half-maximal effect; % is set by controls: 0 for no effect and ±100 for the full control effect; nearly all actives have a fitted effect of over 30% in size
* marks the source's active call; other numbers are inactive results; ? = inconclusive; . = no result given; ! = a repeat was not active; [ ] = dose if it differs, or a comment. Rows were chosen to be rich in hits. Some 2.3% of all compounds tested hit in one or more screens of this group. Unless noted, calls come from the whole dose curve; as a rule, active = well fitted curve in the direction sought with a large enough effect; inconclusive = small, poorly fitted or top-dose-only effect, or another doubt; inactive = no such curve, though single readings can be large; an effect the other way counts as inactive or inconclusive.

SMILES	VDR inh	HTT ATP protect	FBPA coupling cs	JMJD2E inh	HttQ103 aggreg	RGS12 GoLoco inh
Clc1ccccc1-c1nnc2sc(-c3ccc4c(c3)OCO4)nn12	?	24.2%[1.9 µM]	5.8	?	-30.5%	13.8%
Cc1cc[n+]2c3c(cccc13)CCC2	50.1µM*	-6.9%	-13.9	?	?	14.0%
O=C(NCc1ccc2[nH]c3c(c2c1)CCCC3)c1ccc(S(=O)(=O)N2CCOCC2)cc1	5.4%	.	-0.7	-8.5%	-10.9%	7.0%
CCOc1ccccc1-n1c(N)c(C(=O)OC)c2nc3ccccc3nc21	-15.8%	.	.	.	.	.
NC(=O)c1ccc(SCC(=O)OCC(=O)NCC2CCCCC2)c([N+](=O)[O-])c1	-3.7%	.	.	.	.	.
O=[N+]([O-])c1cc(S(=O)(=O)N2CCCC2)ccc1NN=C1CCCCC1	-15.9%	.	-0.9	8.1%	-3.9%	0.9%
Nc1ccccc1SSc1ccccc1N	10µM*	-5.5%[10 µM]	-3.8	2.5%	25.7%[9.22 µM]	-22.2%
O=C(/C=C/c1ccc(O)c([N+](=O)[O-])c1)c1ccc2ccccc2c1	?	.	-0.1	.	.	.
O=C(NNc1ccccc1Br)C(=O)n1ccc2ccccc21	-3.3%	3.55µM*	3.3	3.6%	2.1%	-1.1%
N=c1n(CCN2CCOCC2)c2ccccc2n1CC(=O)c1cccc([N+](=O)[O-])c1	-7.3%	.	-10.7	.	.	.
CC(=O)Nc1nc(=S)ss1	44.7µM*	13.5%[10 µM]	5.6	-3.5%	-4.9%	8.4%
O=C(Nc1ccc(OC(F)F)c(Cl)c1)c1cccc(OC(F)F)c1	-1.3%	-90.2%	4.3	2.5%	3.98µM*	-13.7%
COCCn1c(=NC(=O)c2ccc(S(=O)(=O)N3CCc4ccccc4C3)cc2)sc2cc(S(N)(=O)=O)ccc21	3.7%	.	-0.2	3.98µM*	19.2%	4.0%
CCOC(=O)c1oc2cccc(OCC(O)CNC(C)C)c2c1C (centres undefined)	-4.4%	-28.1%[0.074 µM]	-75.5*	?	-5.8%	-9.6%
CCN1/C(=C/C(C)=C/c2sc3ccccc3[n+]2CC)Sc2ccccc21	-27.4%	-186.3%	0.7	-12.8%	1.12µM*	-134.2%
CC1(C)O[C@H]2CC(=O)OC[C@@]23C1CC(=O)[C@]1(C)C3CC[C@@]2(C)[C@H](c3ccoc3)OC(=O)[C@H]3O[C@]321 (some centres undefined)	-5.2%	.	.	.	.	.
COc1ccc(/C=C/C(=O)c2ccc(O)cc2O)cc1	?	.	2.2	-0.7%	.	-0.1%
CCOC(=O)c1ccc2c(c1)N(CC(=O)Nc1ccc(C)cc1C)C(=O)c1ccccc1S2	8.7%	.	.	.	.	.
O=c1c2cc(Br)ccc2nc(-c2ccc([N+](=O)[O-])cc2)n1O	-3.7%	-108.0%	-5.0	5.1%	11.2µM*	7.0%
On1c2c(c3c4nonc4ccc31)CCCC2	.	8.4%[10 µM]	-59.5*	-10.1%	-21.9%	-4.0%
Cc1cccc(NC(=S)NNC(=O)c2nn(C)cc2Cl)c1	-8.2%	-29.6%	0.3	31.6µM*	-7.8%	6.9%
CC1(C)Cc2c(sc3c2c(=N)n(Cc2ccco2)c(=O)n3Cc2ccc(Cl)cc2)CO1	-15.9%	-23.5%	-2.6	-1.2%	17.8µM*	4.0%
Cc1ccc(OCCN2CCN(c3ncnc4sc(C)c(C)c34)CC2)cc1	-13.5%	-27.9%	2.0	4.2%	2.51µM*	5.6%
O=C(/C=C/c1ccc(O)cc1)c1ccc(O)cc1O	79.4µM*!	?	-1.2	0.3%	-6.6%	5.4%

Screening data deposited in PubChem by National Center for Advancing Translational Sciences (NCATS).
